# According to the supplement of paper PMC7411640:
# Structures can show the parent of a compound that is named as a salt.
# Test system: MDA-MB-468
# Experiment: phospho-S6 immunofluorescence (DAPI-normalised), per-plate z-score; higher = higher phospho-S6 signal (less pathway suppression)
# Settings: 24 h
# Experimental: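 GPCR-targeted compound library (MedChemExpress HY-L006) tested on MDA-MB-468 PTEN-null TNBC cells in 384-well plates at 0.1, 1 or 10 uM, combined with vehicle, GDC0941 450 nM or lapatinib 1 uM, for 24 h. Phospho-S6 (S240/244) immunofluorescence normalised to DAPI and expressed as a per-plate z-score; values are the mean of biological triplicates.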
SMILES,phospho-S6 immunofluorescence (z-score) (co-treatment: GDC0941 450 nM),phospho-S6 immunofluorescence (z-score) (co-treatment: lapatinib 1 uM),phospho-S6 immunofluorescence (z-score) (co-treatment: vehicle)
Cc1cccc(Cc2c[nH]cn2)c1C [Detomidine (hydrochloride)] (compound 10 µM),-1,0.28,0.19
COc1ccc2[nH]cc(C3=CCNCC3)c2c1 (compound 10 µM),-0.19,-2.58,-0.11
CCC(COC(=O)c1cc(OC)c(OC)c(OC)c1)(c1ccccc1)N(C)C (configuration not stated) [Trimebutine (maleate)] (compound 10 µM),1.12,1.5,0.51
CN1[C@@H]2C[C@@H](OC(=O)[C@H](CO)c3ccccc3)C[C@H]1[C@@H]1O[C@@H]12 [Scopolamine (hydrobromide)] (compound 10 µM),-1.4,-0.16,0.68
COc1ccc2c(c1)[nH]c1c(C)nccc12 [Harmine] (compound 10 µM),-0.75,-1.57,-1.55
CN1[C@@H]2CC[C@H]1C[C@@H](OC(=O)C(CO)c1ccccc1)C2 (some centres not stated) [Atropine (sulfate monohydrate)] (compound 10 µM),-1.09,-0.18,-0.82
CNCC(=O)c1ccc(O)c(O)c1 [Adrenalone (hydrochloride)] (compound 10 µM),0.18,1.2,0.39
O=C(O[C@H]1CN2CCC1CC2)N(Cc1cc(F)c(F)c(F)c1)c1cccc(F)c1 [Tarafenacin (D-tartrate)] (compound 10 µM),0.34,-1.58,1.05
Oc1ccc2c3c1O[C@H]1c4[nH]c5ccccc5c4C[C@@]4(O)[C@@H](C2)N(CC2CC2)CC[C@]314 [Naltrindole (hydrochloride)] (compound 10 µM),-1.12,-5.41,-1.21
"Cc1c(C(=O)c2cccc3ccccc23)c2cccc3c2n1[C@H](CN1CCOCC1)CO3 [WIN 55,212-2 (Mesylate)] (compound 10 µM)",-2.24,-0.84,-3.25
Cc1cccc(C(C)c2c[nH]cn2)c1C (configuration not stated) [Medetomidine (hydrochloride)] (compound 10 µM),0.08,0.79,0.41
CCCC(C)(C)c1ccc2c(c1)OC(C)(C)[C@@H]1CC=C(C)C[C@@H]21 (compound 10 µM),2.38,1.8,2.21
CN(C)C(=O)Oc1cc(OC(=O)N(C)C)cc(C(O)CNC(C)(C)C)c1 (configuration not stated) [Bambuterol (hydrochloride)] (compound 10 µM),-0.5,0.49,-0.4
NCCc1cc(O)c(O)cc1O [Oxidopamine (hydrobromide)] (compound 10 µM),0.33,2.77,2.94
